Results reported in PubChem BioAssay (Tox21).
Unmarked numbers belong to inactive results. Inconclusive results are not listed. Entries that show only a call come without a potency. Active and inactive are the calls of the source. Unless noted, calls follow the shape of the full dose curve.

Columns and labels:
[1] = target: Gonadotropin-releasing hormone receptor (Homo sapiens) (UniProt P30968); experiment: Human gonadotropin-releasing hormone receptor (GnRHR) small molecule agonists, calcium flux assay in GnRHR-HEK293 cells (AID 1920063); also: nearly all actives have a fitted effect of over 35% in size
Summary of the method: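 Calcium flux, agonist mode, human GnRHR stably integrated in HEK293; dye 1 h at 37 C before compound; Ex/Em=480/540 kinetic read, 3 min; 15 concentrations, triplicate.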

[2] = target: KiSS-1 receptor (Homo sapiens) (UniProt Q969F8); experiment: Human kisspeptin (KISS1R) small molecule agonists, calcium flux assay in KISS1R-HEK293 cells (AID 1920064; active = well fitted activation curve with a large enough effect in the repeat runs)
Summary of the method: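 Triplicate 15-concentration series were applied to dye-loaded human KISS1R HEK293 cells, and agonist-evoked calcium fluorescence was captured for 3 min.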

[3] = G protein-coupled receptor (GPCR) small molecule agonists, calcium flux assay: HEK293 wild type cell line counter screen (AID 1920065)
Summary of the method: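 Non-specific calcium responders were flagged by adding DMSO-dissolved compounds to dye-loaded cells and reading 480/540 nm fluorescence each second for 3 min; ATP served as positive control.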

[4] = p53 small molecule agonists, cell-based qHTS assay with human liver microsomes (AID 1963577)
Summary of the method: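 Fluorescence of the beta-lactamase reporter in p53RE-bla cells, detected with LiveBLAzer substrate (2 h, room temperature, dark), served as the read-out after 16 h compound exposure at 37 C with human liver microsomes and NADPH, each 0.5 mg/mL final.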

[5] = p53 small molecule agonists, cell-based qHTS assay with rat liver microsomes (AID 1963578); also: potency is read from the fitted curve at half-maximal effect
Summary of the method: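 Cells carrying a p53 response element–beta-lactamase reporter were plated and rested 5 h, then dosed with compound in DMSO plus rat liver microsomes and NADPH, each at 0.5 mg/mL final. After 16 h at 37 C, LiveBLAzer substrate was added for 2 h.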

[6] = p53 small molecule agonists, cell-based qHTS assay with human liver microsomes: qHTS cell viability counter screen (AID 1963579); also: nearly all actives have a fitted effect of over 45% in size
Summary of the method: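 Cytotoxicity counter screen: p53RE-bla, 4,000 cells/well; 5 h settle, 37 C/5% CO2; cpd + HLM 0.5 mg/mL + NADPH 0.5 mg/mL (final); 16 h, 37 C; CellTiter-Glo, 30 min RT, luminescence.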

[7] = p53 small molecule agonists, cell-based qHTS assay with rat liver microsomes: qHTS cell viability counter screen (AID 1963580); also: nearly all actives have a fitted effect of over 45% in size
Summary of the method: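 Cytotoxicity counter screen: intracellular ATP read by CellTiter-Glo luminescence in the p53 reporter wells. HCT-116 p53RE-bla cells were treated for 16 h at 37 C alongside rat liver microsomes and NADPH, each 0.5 mg/mL final.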

[8] = p53 small molecule agonists, cell-based qHTS assay: qHTS cell viability counter screen (AID 1963581); also: nearly all actives have a fitted effect of over 45% in size
Summary of the method: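 Multiplexed with the reporter read, a CellTiter-Glo step (30 min, room temperature) gauges ATP-based viability of HCT-116 p53RE-bla cells after 16 h compound incubation at 37 C.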

[9] = p53 small molecule agonists, cell-based qHTS assay (AID 1963582; active = well fitted activation curve with a large enough effect in the signal ratio in the repeat runs, not every such curve was filed as active; the % refers to the signal ratio)
Summary of the method: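 Beta-lactamase reporter cells (p53RE-bla) treated with compounds for 16 h at 37 C; FRET substrate, 2 h, room temperature; fluorescence intensity.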

[10] = target: 5-hydroxytryptamine receptor 2A (Homo sapiens) (UniProt P28223); experiment: 5-hydroxytryptamine receptor 2A (HTR2A) small molecule antagonists, cell-based qHTS assay (AID 1963586); also: nearly all actives have a fitted effect of over 45% in size; also: potency is read from the fitted curve at half-maximal effect
Summary of the method: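 CHO cells stably expressing human HTR2A were plated for 18 h at 37 C, then loaded with calcium dye for 1 h. Compounds were preincubated 5 min at room temperature before DOI (4 nM solution) was added. Kinetic fluorescence was read for 3 min.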

[11] = target: 5-hydroxytryptamine receptor 2A (Homo sapiens) (UniProt P28223); experiment: 5-hydroxytryptamine receptor 2A (HTR2A) small molecule agonists, cell-based qHTS assay (AID 1963587); also: nearly all actives have a fitted effect of over 30% in size; also: potency is read from the fitted curve at half-maximal effect
Summary of the method: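 Kinetic calcium-flux fluorescence (2 min, 1 sec intervals) after compound addition in agonist mode. HTR2A-CHO cells were cultured 18 h, then dye-loaded 1 h at 37 C.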

[12] = target: Muscarinic acetylcholine receptor M1 (Homo sapiens) (UniProt P11229); experiment: Cholinergic receptor muscarinic 1 (CHRM1) small molecule antagonists, cell-based qHTS assay (AID 1963588); also: nearly all actives have a fitted effect of over 40% in size
Summary of the method: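 Compounds were tested at 15 concentrations in three independent runs. Dye-loaded CHRM1-CHO cells were exposed 5 min at room temperature before stimulation by acetylcholine added at 50nM. Intracellular calcium was read kinetically on FDSS for 3 min.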

[13] = target: Muscarinic acetylcholine receptor M1 (Homo sapiens) (UniProt P11229); experiment: Cholinergic receptor muscarinic 1 (CHRM1) small molecule agonists, cell-based qHTS assay (AID 1963589); also: nearly all actives have a fitted effect of over 35% in size
Summary of the method: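 qHTS, 15-point titration, 3 independent runs: compounds pin-transferred onto dye-loaded CHRM1-CHO cells (human M1), calcium fluorescence followed every second to detect agonism.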

[14] = cAMP Responsive Elements (CRE) small molecule agonists, cell-based qHTS assay (AID 1963590); also: potency is read from the fitted curve at half-maximal effect
Summary of the method: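 Quantitative HTS for CRE agonists: HEK 293T CRE-bla cells, overnight plating, 3 h compound incubation at 37 C/5% CO2, then 2 h room-temperature LiveBLAzer B/G FRET substrate loading.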

[15] = cAMP Responsive Elements (CRE) small molecule antagonists, cell-based qHTS assay (AID 1963591; active = well fitted inhibition curve with a large enough effect in the signal ratio in the repeat runs, not every such curve was filed as active; the % refers to the signal ratio)
Summary of the method: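 Fluorescence intensity from cleaved LiveBLAzer B/G substrate (2 h, room temperature) quantified CRE-bla activity in HEK 293T cells exposed 3 h to compound with 0.25 uM final NKH477.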

[16] = target: Beta-2 adrenergic receptor (Homo sapiens) (UniProt P07550); experiment: Adrenergic beta2 receptor (ADRB2) small molecule antagonists, cell-based qHTS assay (AID 1963592); also: series mostly up to about 92 µM; nearly all actives have a fitted effect of over 50% in size
Summary of the method: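 Assay format: CHO-ADRB2 cells, 18-20hr seeding at 37C/5% CO2, then compound plus 1nM isoproterenol agonist mix for 0.5hr RT. Homogeneous time-resolved fluorescence cAMP detection after 1hr, expressed as 665/615 nm ratio.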

[17] = target: Beta-2 adrenergic receptor (Homo sapiens) (UniProt P07550); experiment: Adrenergic beta2 receptor (ADRB2) small molecule agonists, cell-based qHTS assay (AID 1963593);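 also: CHO cells stably overexpressing human ADRB2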
Summary of the method: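 CHO cells stably over-expressing ADRB2 were plated overnight at 37C, then dosed with compounds plus a stimulation mix containing 100uM IBMX and 25uM Ro-20-1724 for 0.5hr at room temperature. cAMP was measured by HTRF competition, 1hr.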

[18] = target: D(2) dopamine receptor (Homo sapiens) (UniProt P14416); experiment: Dopamine D2 receptor (DRD2) small molecule agonists, cell-based qHTS assay (AID 1963594); also: nearly all actives have a fitted effect of over 35% in size
Summary of the method: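 cAMP accumulation in DRD2-HEK293 cells measured by HTRF after 1 h detection; compounds added 10 min before NKH477 (200nM […]) forskolin-analogue stimulation, 30 min at room temperature, with Ro20-1724 present at 0.1 mM final.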

[19] = target: D(2) dopamine receptor (Homo sapiens) (UniProt P14416); experiment: Dopamine D2 receptor (DRD2) small molecule antagonists, cell-based qHTS assay (AID 1963595; active = well fitted inhibition curve with a large enough effect in the signal ratio in the repeat runs, with a control signal flat; the % refers to the signal ratio; also: potency is read from the fitted curve at half-maximal effect)
Summary of the method: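 In this cell-based antagonist screen, compounds act for 10 min at room temperature before a 30 min challenge with 12 nM quinpirole and 200 nM NKH477. cAMP is quantified by HTRF competition in DRD2-HEK293 cells containing 0.1 mM Ro20-1724.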

Sequence of KiSS-1 receptor (Homo sapiens) (Q969F8 whole entry, looked up): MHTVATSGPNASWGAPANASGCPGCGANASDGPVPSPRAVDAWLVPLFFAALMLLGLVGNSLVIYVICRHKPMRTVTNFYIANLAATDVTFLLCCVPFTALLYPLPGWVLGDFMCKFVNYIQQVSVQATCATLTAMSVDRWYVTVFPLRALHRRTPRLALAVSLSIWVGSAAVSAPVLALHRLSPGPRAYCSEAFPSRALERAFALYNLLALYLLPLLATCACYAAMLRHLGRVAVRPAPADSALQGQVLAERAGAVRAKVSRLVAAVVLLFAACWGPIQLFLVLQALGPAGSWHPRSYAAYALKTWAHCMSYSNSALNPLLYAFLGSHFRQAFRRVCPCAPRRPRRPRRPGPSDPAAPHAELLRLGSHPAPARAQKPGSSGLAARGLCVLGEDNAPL
Sequence of Muscarinic acetylcholine receptor M1 (Homo sapiens) (P11229 whole entry, looked up): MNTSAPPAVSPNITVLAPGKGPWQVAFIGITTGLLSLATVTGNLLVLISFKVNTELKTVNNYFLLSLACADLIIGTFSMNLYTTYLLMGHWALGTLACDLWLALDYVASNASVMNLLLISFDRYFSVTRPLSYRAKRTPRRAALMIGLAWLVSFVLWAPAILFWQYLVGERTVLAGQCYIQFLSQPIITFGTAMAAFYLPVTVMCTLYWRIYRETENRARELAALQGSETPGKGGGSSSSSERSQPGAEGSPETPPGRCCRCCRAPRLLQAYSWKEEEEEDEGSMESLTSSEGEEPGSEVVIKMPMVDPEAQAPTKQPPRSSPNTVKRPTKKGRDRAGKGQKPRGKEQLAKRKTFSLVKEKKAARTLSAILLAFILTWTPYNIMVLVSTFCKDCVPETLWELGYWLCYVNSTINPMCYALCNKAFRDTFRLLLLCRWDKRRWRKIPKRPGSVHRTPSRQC
Sequence of Gonadotropin-releasing hormone receptor (Homo sapiens) (P30968 whole entry, looked up): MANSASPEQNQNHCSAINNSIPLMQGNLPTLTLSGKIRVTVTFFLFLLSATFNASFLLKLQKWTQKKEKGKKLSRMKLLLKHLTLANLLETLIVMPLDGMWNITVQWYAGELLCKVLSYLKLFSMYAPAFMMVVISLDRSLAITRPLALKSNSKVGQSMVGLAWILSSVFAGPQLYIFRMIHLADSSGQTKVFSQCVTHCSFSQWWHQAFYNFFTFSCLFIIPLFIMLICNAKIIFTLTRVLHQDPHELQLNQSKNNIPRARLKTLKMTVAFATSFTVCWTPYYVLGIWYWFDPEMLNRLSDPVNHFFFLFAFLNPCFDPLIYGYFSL
Sequence of 5-hydroxytryptamine receptor 2A (Homo sapiens) (P28223 whole entry, looked up): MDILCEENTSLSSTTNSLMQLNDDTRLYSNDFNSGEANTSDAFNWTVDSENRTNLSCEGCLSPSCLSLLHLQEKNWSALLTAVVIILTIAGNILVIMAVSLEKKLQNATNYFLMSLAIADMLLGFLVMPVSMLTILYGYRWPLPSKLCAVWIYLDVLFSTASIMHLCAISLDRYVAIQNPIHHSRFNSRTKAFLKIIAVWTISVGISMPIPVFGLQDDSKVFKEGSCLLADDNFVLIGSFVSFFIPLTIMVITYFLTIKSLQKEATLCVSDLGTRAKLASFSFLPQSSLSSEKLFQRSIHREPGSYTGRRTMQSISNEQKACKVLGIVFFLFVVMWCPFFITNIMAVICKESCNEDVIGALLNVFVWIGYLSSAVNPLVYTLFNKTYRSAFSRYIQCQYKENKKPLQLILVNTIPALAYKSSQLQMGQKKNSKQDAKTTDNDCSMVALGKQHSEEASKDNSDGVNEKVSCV
Sequence of Beta-2 adrenergic receptor (Homo sapiens) (P07550 whole entry, looked up): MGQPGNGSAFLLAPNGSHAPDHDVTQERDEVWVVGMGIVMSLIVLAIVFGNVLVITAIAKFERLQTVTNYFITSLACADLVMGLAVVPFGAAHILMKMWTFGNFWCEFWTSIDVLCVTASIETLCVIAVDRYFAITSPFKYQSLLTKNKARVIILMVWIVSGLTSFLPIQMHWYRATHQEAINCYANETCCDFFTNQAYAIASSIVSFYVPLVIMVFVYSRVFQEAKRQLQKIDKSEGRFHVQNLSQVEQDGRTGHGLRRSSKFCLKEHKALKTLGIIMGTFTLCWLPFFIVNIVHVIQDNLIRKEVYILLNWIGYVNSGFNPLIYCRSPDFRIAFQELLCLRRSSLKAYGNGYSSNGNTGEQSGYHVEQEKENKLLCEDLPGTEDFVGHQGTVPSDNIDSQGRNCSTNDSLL
Sequence of D(2) dopamine receptor (Homo sapiens) (P14416 whole entry, looked up): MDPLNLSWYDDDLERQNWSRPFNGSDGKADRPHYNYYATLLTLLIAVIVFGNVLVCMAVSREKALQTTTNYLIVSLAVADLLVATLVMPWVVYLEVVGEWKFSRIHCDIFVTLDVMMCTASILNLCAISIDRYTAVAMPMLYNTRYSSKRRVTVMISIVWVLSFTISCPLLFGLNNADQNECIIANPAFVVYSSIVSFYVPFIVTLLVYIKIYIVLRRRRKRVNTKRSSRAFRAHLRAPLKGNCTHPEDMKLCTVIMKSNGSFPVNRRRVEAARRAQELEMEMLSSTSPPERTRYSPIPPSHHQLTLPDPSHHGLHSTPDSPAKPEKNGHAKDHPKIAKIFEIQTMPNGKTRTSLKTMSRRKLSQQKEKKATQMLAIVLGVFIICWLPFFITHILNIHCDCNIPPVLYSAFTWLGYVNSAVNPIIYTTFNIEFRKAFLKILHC

SMILES | Potency [1] | Potency [2] | Potency [3] | Potency [4] | Potency [5] | Potency [6] | Potency [7] | Potency [8] | Potency [9] | Potency [10] | Potency [11] | Potency [12] | Potency [13] | Potency [14] | Potency [15] | Potency [16] | Potency [17] | Potency [18] | Potency [19]
CC(C)C(O)(c1ccc(OC(F)(F)F)cc1)c1cncnc1 (stereo not given) | inactive | inactive | inactive | inactive | inactive | inactive | inactive | inactive | inactive | inactive | inactive | inactive | inactive | inactive | inactive | inactive | inactive | inactive | inactive
COc1cc2c(cc1OC)-c1cc(=Nc3c(C)cc(C)cc3C)n(C)c(=O)n1CC2 | inactive | inactive | inactive | inactive | inactive | – | inactive | inactive | inactive | inactive | inactive | – | inactive | 4.22 µM (active) | – | inactive | – | inactive | 15 µM (active)
CS(=O)(=O)c1ccc([C@@H](O)[C@@H](CF)NC(=O)C(Cl)Cl)cc1 | inactive | inactive | inactive | – | – | – | – | inactive | inactive | inactive | inactive | inactive | inactive | inactive | inactive | inactive | inactive | inactive | –
CNCc1ccc(NC(=O)c2c[nH]c3c2C(=O)CCC3)cc1 | inactive | inactive | inactive | – | inactive | inactive | inactive | – | inactive | inactive | inactive | – | inactive | – | inactive | inactive | – | – | inactive
CN1CCC(N(Cc2cccs2)c2ccccc2)CC1 | inactive | inactive | inactive | – | – | inactive | – | inactive | – | 0.365 µM (active) | inactive | inactive | inactive | inactive | inactive | inactive | – | – | –
O=S(=O)(O)c1ccccc1/C=C/c1ccc(-c2ccc(/C=C/c3ccccc3S(=O)(=O)O)cc2)cc1 | inactive | inactive | inactive | – | 11.7 µM (active) | inactive | inactive | inactive | – | inactive | – | – | inactive | – | – | – | – | inactive | inactive
CCC(C)n1ncn(-c2ccc(N3CCN(c4ccc(OC[C@H]5CO[C@](Cn6cncn6)(c6ccc(Cl)cc6Cl)O5)cc4)CC3)cc2)c1=O (stereo not given in full) | inactive | inactive | inactive | – | inactive | inactive | – | inactive | inactive | – | – | – | – | inactive | inactive | – | inactive | inactive | inactive
CCCN(C1CCN(C(=O)C2CCNCC2)CC1)[C@@H]1CCc2ccc(OC)cc2C1 | inactive | inactive | inactive | inactive | – | inactive | – | inactive | inactive | 37.5 µM (active) | 17.4 µM (active) | inactive | inactive | – | – | inactive | – | inactive | inactive
